Rows were chosen to be rich in hits. Some 2.9% of all compounds tested hit in one or more screens of this group.
Rtt109 Vps75 = C. albicans Rtt109 histone acetyltransferase inhibition | Q5AAJ8 | purified Rtt109/Vps75, ThioGlo CoA-SH fluorescence, 4 h | inhibition, % at 34.9 µM | actives 0.16% (n = 330,000);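 active means inhibition of at least 50% in every replicate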
Target sequence (Q5AAJ8 whole entry, looked up): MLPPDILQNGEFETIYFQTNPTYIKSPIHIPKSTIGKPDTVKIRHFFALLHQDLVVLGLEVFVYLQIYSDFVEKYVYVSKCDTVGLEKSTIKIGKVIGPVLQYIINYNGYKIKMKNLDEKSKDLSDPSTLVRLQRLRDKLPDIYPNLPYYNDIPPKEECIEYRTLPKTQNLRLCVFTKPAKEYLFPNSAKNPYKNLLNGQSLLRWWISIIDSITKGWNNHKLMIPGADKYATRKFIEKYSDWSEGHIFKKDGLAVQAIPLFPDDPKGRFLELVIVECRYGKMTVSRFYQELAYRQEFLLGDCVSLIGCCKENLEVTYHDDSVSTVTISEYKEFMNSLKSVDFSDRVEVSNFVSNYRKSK
HGIII-sPLA2 inh = Inhibits HGIII-sPLA2 liposome hydrolysis, primary screen; Q9NZ20; QFRET BODIPY PC-A2 liposome hydrolysis, fluorescence; inhibition, % at 12.2 µM; actives 0.56% (n = 370,000); AID 743126;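 active means inhibition above mean plus 3 SD of compounds lying within the high and low control bounds, cut at about 19% in these data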;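 further: 0% = median of test compound wells and 100% = no enzyme DMSO wells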
DAGLB inhibitor = blocks human DAGLB lipase activity | Q8NCG7 | HEK293T DAGLB membrane lysate, EnzChek fluorogenic substrate | inhibition, % at 5.17 µM | actives 0.059% (n = 340,000) | AID 504411; in the data active means inhibition above about 34%;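 further: 0% = enzyme with vehicle and 100% = wells lacking enzyme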
Myeloid diff 2 = compounds promoting myeloid differentiation; calls only at 10 µM; AID 624256; ER-HoxA9 myeloid progenitors, lysozyme-GFP differentiation, flow cytometry; actives 1% (n = 360,000);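 active means normalized GFP-positive differentiation at or above the plate's own cutoff, the solvent-only control mean plus 3 SD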;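 further: cells exposed to compound for four days before flow analysis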
ABHD5 PLIN5 PPI = inhibitors of human ABHD5-perilipin-5 interaction | Q00G26+Q8WTS1 | actives 0.78% (n = 360,000) | inhibition, % at 4 µM | Split G. princeps luciferase complementation, luminescence, 4 h;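 active means inhibition above the mean inhibition across every tested compound plus 3 SD, cut at about 22% in these data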;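 further: 0% = DMSO only wells and the 100% control is not disclosed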
H9c2 protect = myocardial damage modulation in H9c2 cells | protection from H2O2 cell death, % at 20 µM | actives 0.63% (n = 360,000) | AID 588492 | H9c2 cardiomyocytes, H2O2 injury protection, ATPLite, 2 h;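 active means compounds giving at least 50% protection of heart cells from peroxide-induced death in the single-dose screen, raw or plate-pattern-corrected value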;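 further: 0% = DMSO wells with peroxide and 100% = DMSO wells without peroxide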
Myeloid diff = compounds promoting myeloid differentiation | shares compounds with Myeloid diff 2 | ER-HoxA9 myeloid progenitors, GFP/Mac1 double-positive flow | calls only | actives 2% (n = 2,300);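 active means share of green or green-and-red cells above 9 and 9% in run 1 or 4 and 3% in run 2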
GFP autofluor = compound fluorescence in myeloid differentiation counter-screen; shares compounds with Myeloid diff 2; ER-HoxA9 myeloid progenitors, no estrogen, GFP autofluorescence flow cytometry; vehicle wells 0%, positive control 100%; fluorescence response, % (test concentration not listed); actives 7.4% (n = 2,300);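 active means over 5% cells positive for green fluorescent reporter, or over 2% positive for both it and APC stain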;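 further: range taken on the double positive population between DMSO and positive control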
Active calls of the source: *; i = inactive; ? = inconclusive; / = not tested or not shown; + = active, no number.

SMILES	Rtt109 Vps75	HGIII-sPLA2 inh	DAGLB inhibitor	Myeloid diff 2	ABHD5 PLIN5 PPI	H9c2 protect	Myeloid diff	GFP autofluor
C[C@@H]1[C@@H](Sc2ccccc2)CC(=O)O[C@@H]1c1ccc(-c2ccccc2)cc1	8	-4	-13	?	7	-11	/	/
COc1ccc(C(=O)NCc2cccc(Cl)c2)cc1S(=O)(=O)N1CCOCC1	1	-2	-3	i	8	6	/	/
O=C(NCCCn1ccnc1)C(=O)NC1CCCCC1	-4	3	1	+	-4	8	i	1
OC(CNc1ccccc1)COc1ccc(OCC(O)CNc2ccccc2)cc1 (stereo unspecified)	3	-24	2	+	-2	-20	i	1
C[C@H]1CN(C2CCCCC2)C(=O)[C@@H]1CC(=O)Nc1ccc(Br)cc1	/	3	-1	i	-4	-4	/	/
COc1ccccc1NS(=O)(=O)c1cc(NC(=O)c2cccs2)ccc1N1CCCCC1	2	-17	-1	+	-1	-4	i	0
CNc1ncnc(Sc2nc(N)nc3nc[nH]c23)c1[N+](=O)[O-]	4	2	-4	/	12	-2	/	/
COCCCNc1nc2cc(OC)c(OC)cc2c2nc(-c3ccccc3)nn12	-1	-1	-1	+	-9	56*	i	0
CC(=O)c1ccccc1OC(=O)c1ccco1	/	-2	-4	+	3	-1	i	0
O=C(Nc1c(-c2ccc(C(F)(F)F)cc2)nc2ncccn12)C1CC1	/	5	/	/	/	/	/	/
Cn1c(=O)c2cc(S(=O)(=O)NCCC(=O)NCCC3=CCCCC3)ccc2n(C)c1=O	2	/	5	+	0	5	i	1
O=C(c1ccc(S(=O)(=O)N2CCCC2)cc1)N1CCCCCC1	-4	1	-1	i	1	-3	/	/
COc1ccc(/C=N/NC(=S)N[C@H]2CC3CCC2C3)cc1 (stereo partly specified)	-16	6	/	i	-1	-2	/	/
CCCSC1=C(C#N)C(c2cc(OC)ccc2OC)CC(=O)N1 (stereo unspecified)	-14	1	2	i	3	-4	i	1
CCc1c(C)nc(SCC(=O)N2CC(C)OC(C)C2)[nH]c1=O (stereo unspecified)	6	12	-2	i	16	2	/	/
COc1ccccc1-c1ccc(SCc2ccc(F)cc2)nn1	-4	-9	-5	+	1	-2	i	1
CC1(C)CC(=O)C=C(C#CC2(O)CCCCC2)C1	/	-1	5	?	2	-8	i	0
CCc1ccc(C=C2SC(=S)N(CCCC(=O)Nc3ccc(C(=O)O)cc3)C2=O)cc1	/	1	/	i	4	-10	i	0
CCN1C(=O)[C@H]2[C@@H](c3ccc(C)cc3)N[C@]3(CCCN(Cc4ccc(C(F)(F)F)cc4)C3=O)[C@H]2C1=O	/	3	-4	i	2	-8	/	/
Cc1cc(=O)[nH]c(SCCOc2cccc(C(F)(F)F)c2)n1	45	8	-3	/	11	-3	i	3
CCOc1ccc(C(=O)/C=C/c2cc(OC)c(OC)c(OC)c2)cc1	0	-8	-5	i	4	2	/	/
CCOC(=O)CNC(=O)CSc1nnc(NC(=O)c2ccc3c(c2)OCO3)s1	-11	3	0	i	-3	-23	/	/
CCOc1ccc(NC(=O)c2ccc3c(=O)n(-c4ccc(OC)cc4OC)c(=S)[nH]c3c2)cc1	6	2	0	i	-9	4	/	/
CCOc1ccc2nc(N3CCC(C(=O)N4CCN(C5CCCCC5)CC4)CC3)sc2c1	0	-4	-1	i	-3	-8	i	0
O=C(Nc1ccc(F)cc1)c1cccc(N2C(=O)C3C4C=CC(C4)C3C2=O)c1 (stereo unspecified)	1	-8	0	+	4	-3	i	0
SMILES	Rtt109 Vps75	HGIII-sPLA2 inh	DAGLB inhibitor	Myeloid diff 2	ABHD5 PLIN5 PPI	H9c2 protect	Myeloid diff	GFP autofluor
CC(=O)Nc1cc(-c2ccc(CO)cc2)cn2c(-c3ccc(F)c(Cl)c3)cnc12	/	8	/	+	13	14	i	3
O=C(NC1CCCCC1)C(Cc1ccccc1)NS(=O)(=O)c1cccs1 (stereo unspecified)	/	-1	0	i	1	10	i	1
CC(=O)c1c(N2CCOCC2)nc(=S)n(-c2ccccc2)c1C	-4	2	0	i	-14	4	/	/
CCCCn1c(=NC(C)=O)c(C#N)cc2c(=O)n3cccc(C)c3nc21	16	-3	0	i	2	9	/	/
N#Cc1nn(-c2ccccc2)nc1N1CCCCC1	-7	-2	-14	+	8	-14	i	0
COC(=O)c1c(NC(=O)c2ccccc2)sc(C(N)=O)c1C	-22	5	-2	i	-1	7	/	/
CCN(CC)C(=O)c1ccc(-c2nnc(Nc3ccc(C(=O)N(C)C)cc3)c3ccccc23)cc1	2	12	0	i	6	13	/	/
CCOC(=O)c1[nH]c(C)c(C(=O)N2CCc3c([nH]c4ccccc34)C2c2ccccn2)c1C (stereo unspecified)	16	-29	1	i	2	15	/	/
Oc1c(Br)cc(Br)cc1/C=N/n1c(-c2ccccc2)n[nH]c1=S	4	7	10	i	0	32	/	/
Cc1ccc(S(=O)(=O)Nc2ccc(-c3nnc(SCC#N)n3C)cc2)cc1	-1	5	-1	+	4	-6	i	0
CCOC(=O)CN1C(=O)N(CC)C(C)=C(C(=O)OC)[C@@H]1c1ccccc1	2	6	0	i	-4	8	/	/
COc1ccccc1NC(=O)c1c(NC(=O)c2ccco2)sc2c1CCC2	/	0	-3	+	-4	9	i	1
COc1ccc(S(=O)(=O)N2CCCCCC2)cc1NC(=O)CCc1cc(OC)c(OC)c(OC)c1	-19	-5	-2	i	-10	-1	/	/
CC(CCc1ccco1)NC(=O)Cn1nc(Cc2ccncc2)c2ccccc2c1=O (stereo unspecified)	21	-2	-1	i	4	2	i	0
O=C(NCc1ccc(F)c(F)c1)c1cccc2c(-c3cccnc3)coc12	/	-14	/	i	-3	-4	/	/
CCCN(CC(=O)Nc1ccccc1OC)C(=O)CN1C(=O)NC2(CCCCC2)C1=O	9	0	-4	+	7	4	i	0

Screening data deposited in PubChem BioAssay by several laboratories.
